The record followed here is PubChem BioAssay (NCI).

The panel holds about 83,000 compounds, 20% with a hit somewhere; the sample as a whole holds those more often.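 Plates (96-well) were seeded with cells, treated with compound at one concentration, and incubated for 48 hours before percent growth was determined.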 Unmarked numbers belong to inactive results. Calls of active or inactive are those of the source. The calls were made as follows: active = growth percent below 10; inactive = the rest.

Some test systems named below: NCI-H322M lung; NCI-H522 lung; MOLT-4 leukemia; SR leukemia; RPMI-8226 leukemia; HCC-2998 colon; COLO 205 colon; MDA-MB-231 breast; PC-3 prostate; LOX IMVI melanoma; A498 renal; T-47D breast; SW-620 colon; HCT-116 colon; MDA-MB-435 melanoma; IGROV1 ovarian; HOP-92 NSCLC; KM12 colon; HS 578T breast.
Holding throughout (test): NCI-60 one-dose screen, 48 h (100 = growth as untreated, 0 = no growth, -100 = all killed)
Holding throughout (settings): 10 µM

For the compound `O=C(/C=C/c1ccccc1)c1nc2ccccc2n1Cc1ccc(Br)cc1`, the growth in the assay with NCI-H322M lung was -6.79% (active); in the assay with NCI-H522 lung, -73.8% (active); with MOLT-4 leukemia, -12% (active); in the assay on SR leukemia, -19.5% (active); in the assay with RPMI-8226 leukemia, -23.1% (active); in the assay on HCC-2998 colon, -97.3% (active).
Turning to `O=C(NC([Se])=NC1CCCCC1)c1ccc2c(c1)OCO2`, the growth in the assay on COLO 205 colon was 28.1%; in the assay on MDA-MB-231 breast it was 68.5%; in the assay with PC-3 prostate, 36.4%; in the assay with LOX IMVI melanoma it was 81.6%; in the assay on A498 renal, 31.3%; in the assay on MOLT-4 leukemia, 55.6%. For the same compound, the growth in the assay on SR leukemia is 60.3%; with RPMI-8226 leukemia it was 63%; in the assay with T-47D breast it was -0.387% (active); with SW-620 colon, 41.2%; in the assay with HCT-116 colon, 24.7%; with HCC-2998 colon it was 74.1%.
As to `O=C(NCCCCC(c1ccc(F)cc1)c1ccc(F)cc1)Nc1ccc([N+](=O)[O-])c(C(F)(F)F)c1`, the growth in the assay with COLO 205 colon was -100% (active); in the assay on MDA-MB-231 breast it was -70% (active); in the assay with LOX IMVI melanoma, -73.8% (active); with A498 renal it was -9.75% (active); with T-47D breast, -10.4% (active); with MDA-MB-435 melanoma, -21.3% (active). Besides, the growth in the assay on SW-620 colon was 8.81% (active).
For `COc1ccc(/C=C/C(=O)c2nc3ccccc3n2Cc2ccc(Br)cc2)cc1`, the growth with NCI-H322M lung was 73.9%; in the assay on PC-3 prostate, 57.4%; in the assay on A498 renal, 122%; in the assay on MOLT-4 leukemia, 20.7%; in the assay on SR leukemia, 25.6%; in the assay on RPMI-8226 leukemia it was 22.5%. Further, in the assay on T-47D breast, the growth was 31.1%.
As to `C[C@H]1[C@@H](Oc2ccc(-c3cn(-c4ccnc5cc(Cl)ccc45)nn3)cc2)O[C@@H]2OC3(C)CC[C@H]4[C@H](C)CC[C@@H]1[C@@]24OO3`, the growth in the assay on NCI-H322M lung is 69.3%; with NCI-H522 lung it was 2.18% (active); in the assay with MDA-MB-231 breast it was 49.4%; in the assay with PC-3 prostate, 29.2%; in the assay with LOX IMVI melanoma it was 10.9%; with MOLT-4 leukemia, 17.5%. The growth with SR leukemia is 12.2%; in the assay on IGROV1 ovarian, 34.3%; in the assay with MDA-MB-435 melanoma, 35.6%; in the assay on SW-620 colon it was 27%.
Take `CC[C@]12C=CCN3CC[C@@]4(c5ccc(OC)cc5N(C)[C@H]4[C@@](O)(C(=O)OC)[C@@H]1OC(=O)CCC[P+](C1CCCCC1)(C1CCCCC1)C1CCCCC1)[C@@H]32`: the growth in the assay with HOP-92 NSCLC was -43.8% (active); in the assay on MDA-MB-231 breast it was -90.8% (active); in the assay with PC-3 prostate, -12% (active); in the assay on LOX IMVI melanoma, -96% (active); with MOLT-4 leukemia, 2.35% (active); in the assay with SR leukemia, 29.1%. Also, the growth in the assay on IGROV1 ovarian is -85.9% (active); in the assay with T-47D breast, -1.81% (active); in the assay on SW-620 colon, 3.91% (active); with HCT-116 colon, 0.156% (active); in the assay with HCC-2998 colon, -92.6% (active).
Take `CC12OOC(C)(OO1)C2CCC(=O)OCCNc1ccnc2cc(Cl)ccc12` (stereo not drawn): the growth in the assay with NCI-H522 lung was -79.2% (active); in the assay with COLO 205 colon, -54.4% (active); in the assay with MDA-MB-231 breast, 91.5%; in the assay on PC-3 prostate it was 53.6%; in the assay on LOX IMVI melanoma, -92.1% (active); with MOLT-4 leukemia, 26.1%. Moreover, the growth with SR leukemia is -27% (active); in the assay on T-47D breast, 16.5%; with MDA-MB-435 melanoma, 31.3%; in the assay on SW-620 colon, 7.3% (active); with HCT-116 colon, 0.954% (active); in the assay with HCC-2998 colon it was 88.5%. In addition, the growth with KM12 colon was 60.6%.
In the case of `COc1cc(OC)c(S(=O)(=O)N(CCCl)CCCl)cc1C(=O)/C=C/c1cc(OC)c(OC)c(OC)c1`, the growth in the assay on HOP-92 NSCLC was 9.15% (active); in the assay with MDA-MB-231 breast, 23.4%; with LOX IMVI melanoma, -84.5% (active); with A498 renal it was -0.926% (active); in the assay on MOLT-4 leukemia, -1.79% (active); in the assay on SR leukemia, 2.75% (active). Besides, the growth in the assay on RPMI-8226 leukemia is -24.3% (active); in the assay with HS 578T breast, 78.3%; in the assay on SW-620 colon it was 7.43% (active); in the assay with HCT-116 colon, -87.7% (active); in the assay with KM12 colon, -61.2% (active).
For the compound `CC[C@]12C=CCN3CC[C@@]4(c5ccc(OC)cc5N(C)[C@H]4[C@@](O)(C(=O)OC)[C@@H]1OC(=O)CCCC[P+](c1ccc(OC)cc1)(c1ccc(OC)cc1)c1ccc(OC)cc1)[C@@H]32`, the growth with HOP-92 NSCLC is -74.5% (active); with COLO 205 colon, -64.9% (active); in the assay with MDA-MB-231 breast, -97.4% (active); with LOX IMVI melanoma, -96.4% (active); in the assay with A498 renal, -54.7% (active); with MOLT-4 leukemia it was -26.2% (active). Besides, the growth was 23.2% with SR leukemia; -92% (active) in the assay on IGROV1 ovarian; -46.6% (active) with T-47D breast; -88.7% (active) with SW-620 colon; -94.9% (active) in the assay with HCT-116 colon.
In the case of `CCOC(=O)C1=C(Nc2ccccc2)C(=O)OC12C(=O)Nc1ccccc12` (stereo not drawn), the growth was 103% in the assay with NCI-H322M lung; 96.5% in the assay with NCI-H522 lung; 104% with MDA-MB-231 breast; 91.3% in the assay on PC-3 prostate; 94.3% with LOX IMVI melanoma; 120% with A498 renal. The growth was 108% in the assay on MOLT-4 leukemia; 97.3% in the assay on SR leukemia; 102% in the assay with IGROV1 ovarian; 108% in the assay on MDA-MB-435 melanoma; 97.1% in the assay on SW-620 colon; 105% in the assay on KM12 colon.
Take `COc1cc(OC)c(S(=O)(=O)N(CCCl)CCCl)cc1C(=O)/C=C/c1ccc(C)cc1`: the growth in the assay with HOP-92 NSCLC was 70.5%; in the assay with NCI-H522 lung, 82.6%; in the assay with COLO 205 colon it was 117%; in the assay on MDA-MB-231 breast it was 35%; in the assay with LOX IMVI melanoma, -24% (active); in the assay on MOLT-4 leukemia, 82.4%. Also, the growth with SR leukemia was 53.6%; in the assay on RPMI-8226 leukemia, 59.9%; with T-47D breast, 88%; in the assay with MDA-MB-435 melanoma, 79.5%; in the assay with SW-620 colon, 82.8%; with HCT-116 colon, 58%. In addition, in the assay on HCC-2998 colon, the growth is 93.6%.
With `COc1cc2cc(C(=O)N3C[C@@H](CCl)c4c3cc(OC(=O)N3CCN(C)[C@@H]5CSSC[C@@H]53)c3ccccc43)[nH]c2c(OC)c1OC`, the growth in the assay on NCI-H322M lung was -7.87% (active); with NCI-H522 lung, -55.8% (active); in the assay with MDA-MB-231 breast, -43.2% (active); with PC-3 prostate, -1.7% (active); in the assay with LOX IMVI melanoma, -32.7% (active); in the assay with A498 renal, -22.4% (active). Also, the growth is 3.8% (active) in the assay on MOLT-4 leukemia; 18.9% in the assay on SR leukemia; -20.4% (active) in the assay with RPMI-8226 leukemia; -25.5% (active) in the assay on HS 578T breast; -86.8% (active) with MDA-MB-435 melanoma; -6.71% (active) in the assay on SW-620 colon. For the same compound, the growth in the assay with HCT-116 colon was 5.27% (active); in the assay on HCC-2998 colon, -53.8% (active); in the assay with KM12 colon it was 0.977% (active).
